Screening data from PubChem BioAssay.
Only a sample is shown.
aSyn 5UTR act: Activators working through SNCA 5'UTR binding (MLPCN). activity score, % (tested at 7.5 µM), hits read low. 300,000 tested, 7.1% active. AID 1814. alpha-synuclein 5'UTR reporter, activators screen; in the data active means activity score below about -60%
A number is an active result; – = inactive.

SMILES	aSyn 5UTR act
Cc1c(NC(=O)Nc2ccc3c(c2)OCO3)cccc1[N+](=O)[O-]	-96
O=C(CCCN1C(=O)/C(=C/c2ccc3c(c2)OCO3)SC1=S)Nc1cccc(C(=O)O)c1	–
OCCNCc1ccc(OCc2ccc(Cl)cc2Cl)cc1	-84
Oc1cccc(NC(=S)N=Nc2c(O)[nH]c3ccccc23)c1	-158.2
O=C(N/N=C\c1ccc(Cl)s1)c1cccs1	-67.2
Clc1cc2nc(-c3cccnc3Cl)[nH]c2cc1Cl	-229
c1ccc(-c2cnnc(-c3ccccn3)n2)cc1	-132.8
Cn1cc(Cl)c(/C(N)=N/OC(=O)c2ccccc2C(F)(F)F)n1	-98.0
Cc1nnc(SCC(=O)c2cc(C)n(C3CC3)c2C)s1	-146
CC1(c2ccncc2)Nc2ccccc2-c2nc3ccccc3n21 (stereo not given)	-66
Cc1cc(C(=O)Nc2cccc(-c3ccc(N4CCOCC4)nn3)c2)ccc1[N+](=O)[O-]	-110
Cc1ccc(N/C(=C\C(=O)c2ccccc2)C(=O)O)cc1	-158
Cn1nccc1C(=O)N/N=C/c1c(O)ccc2ccccc12	–
COc1ccc(-n2c(C)c(C)c3c(NCCCO)ncnc32)cc1	-81
Nn1c(CSc2ccccn2)nc2ccccc2c1=O	-123
CCCC(=O)Nc1cc(C)c2c(=O)oc3ccccc3c2n1	-74
CC1CCN(c2c([N+](=O)[O-])nn(-c3ccc4c(c3)OCCO4)[n+]2[O-])CC1	-98
O=C(Cc1ccccc1)Nc1ccc(NC(=O)c2ccccc2)nc1	-183.6
C/C(=N\NC(=O)c1ccc(Cl)c(Cl)c1)c1ccc(Br)s1	–
COc1ccc(NC(=O)c2cc3c(=O)n(C)c4ccccc4c3n2C)cc1Cl	-72
O=C(Nc1ccc(Cl)cc1)Nc1cccnc1	-66.2
O=C(NCC1CCCO1)c1ccc2c3n(nc2c1)-c1ccccc1CO3 (stereo not given)	-103
O=C(Nc1ccc(Cl)c([N+](=O)[O-])c1)c1ccc2c(c1)OCCO2	-133
N/C(=N\OC(=O)Nc1ccccc1)c1ncc(C(F)(F)F)cc1Cl	-115.3
O=C(Nc1ccc(NC(=O)C2CC2)nc1)c1cccs1	-95.7
SMILES	aSyn 5UTR act
N/C(=N\OC(=O)Nc1ccc(Cl)cc1)c1ncc(C(F)(F)F)cc1Cl	-72.9
COc1ccc(NC2=C3CC(C)CC=C3N(c3ccc(OC)cc3)C2=O)cc1 (stereo not given)	-84.1
COc1ccc(C(=O)Nc2ccc(Cl)cn2)cc1Cl	-182
Cc1ccc(C)c(NC(=S)c2ccccn2)c1	-114
Cc1cccn2c(CN(C)CCC3CCCCO3)c(C(=O)N3CCCCC3)nc12 (stereo not given)	-69
COc1ccc(C(=O)N[C@H](C(=O)Nc2nc3c(s2)CCCC3)C(C)C)cc1	-201
COc1ccc2oc(=O)c(-c3csc(Nc4cccc(O)c4)n3)cc2c1	-76
O=C(C1CC(c2ccc(F)cc2)=NO1)N1CCCCC1 (stereo not given)	-141
O=[N+]([O-])c1ccc(Cl)cc1Sc1nc2ccccc2o1	–
COc1ccccc1-c1coc2cc(O)cc(O)c2c1=O	-71
Cc1ccc(NC(=O)Nc2ccc3c(c2)nnn3C)cc1C	-66
C/C(=N/Nc1ccccc1[N+](=O)[O-])c1ccc(C)c([N+](=O)[O-])c1	-166
O=C(/C=C/c1cccc2ccccc12)N1CCOCC1	-63
COc1ccc(N/N=C(\C#N)C(=N)N2CCCCC2)cc1	-82
COc1ccccc1C1=NOC(C)(c2sc(-c3ccc(Cl)cc3)nc2C)C1 (stereo not given)	-69.8
Cc1c(OCC(F)(F)F)ccnc1CS(=O)c1nc2ccccc2[nH]1 (stereo not given)	-99
COCCNC(=O)CSc1nc(-c2ccccc2)cs1	-73
Cc1ccc(C2=NN(C(=S)Nc3ccccc3)C(c3ccco3)C2)cc1 (stereo not given)	-177.9
CCCOC(=O)c1ccc(NC(=O)CC(C)(C)C)cc1	-109
CCCC(=O)Nc1ccc2oc(-c3cncc(Br)c3)nc2c1	-94
CNc1oc(/C=C/c2ccccc2)nc1C#N	-275
C=C(C)C1Cc2cc3ccc(=O)oc3cc2O1 (stereo not given)	-65.1
COc1ccc(-c2nc3nc(C)cc(C)n3n2)cc1	-135
COc1ccc(NC(=S)NCCCCCC(=O)C[N+](=O)[O-])cc1	-82
CCCOc1ccc(NC(=O)c2cc3cc(C)ccc3[nH]2)cc1	-71
SMILES	aSyn 5UTR act
Brc1cccc(-c2nc(-c3ccncc3)no2)c1	-100.0
Cc1nc(-c2ccc(NC(=O)c3ccco3)cc2)cs1	–
C(=N\Nc1nccc(-c2cccnc2)n1)/c1ccccc1	-108.0
COc1cccc(NC(=O)COc2ccccc2)c1	-144
CCN(CC)S(=O)(=O)c1ccc(N/N=C(\C)c2ccc(OC)cc2O)nc1	–
OC(CNCCc1ccccc1)COc1ccc(OCC(O)CNCCc2ccccc2)cc1 (stereo not given)	–
O=C(Nc1ccc2c(c1)Cc1ccccc1-2)c1ccncc1	-134
C=CCn1c(SCc2c(C)noc2C)nc2ccccc2c1=O	–
CCOC(=O)c1sc(NC(=S)NC(=O)CC(C)C)cc1C	-102
CCCCCNc1nc(-c2ccccc2)cs1	-169
O=C(Nc1cccc(-c2ccc(N3CCOCC3)nn2)c1)c1ccccc1Cl	-110
NNc1nc2c(-c3ccc(F)cc3)nnn2c2ccccc12	-140.9
O=C(N/N=C/c1cc2c(cc1Cl)OCO2)c1ccccn1	-92
O=C(COc1ccccc1Cl)Nc1ccc2c(c1)OCO2	-145
N/C(=N\OC(=O)c1ccccc1F)c1ccc([N+](=O)[O-])cc1	-151.4
C=C[C@@]1(C)CC(=O)[C@]2(O)[C@@]3(C)[C@@H](O)CCC(C)(C)[C@@H]3[C@H](OC(C)=O)[C@H](O)[C@@]2(C)O1	–
Cc1cc(O)ccc1Nc1nc(-c2cccnc2)cs1	-281
CCOC(=O)N1CCN(c2ccc(C(=O)c3ccccc3)cc2F)CC1	-99
COc1ccccc1NC(=O)Nc1ccc(-n2ccc(C(F)(F)F)n2)cc1	-212
O=C(COc1ccccc1)Nc1cccc(-c2nc3ccccc3[nH]2)c1	-63.5
Cc1cc(=O)oc2cc(NC(=O)CCOc3ccccc3)ccc12	-82
C=CCc1ccc(OCc2ccc(C(=O)OC)o2)c(OC)c1	-121.2
O=C(NCc1ccco1)c1cc2cc3ccc(Cl)cc3nc2o1	-61.9
CCCC(=O)N1CCN(c2nc3ccc(Br)cc3s2)CC1	-142
Cc1ccc(-c2nc(CS(=O)(=O)CC(=O)NC3CCC(C)CC3)c(C)o2)cc1 (stereo not given)	-102
SMILES	aSyn 5UTR act
O=S(=O)(c1ccc(Cl)s1)N1CCCc2cccc(O)c21	-125
Cc1nnc(NC(=O)Nc2cccc(Cl)c2)s1	-122
CCOc1cc2nc3c4ccccc4n(C)c3nc2cc1OCC	-62
CCN(CC)C(=N)/C(C#N)=N/Nc1ccc(C)cc1	-136
O=[N+]([O-])c1cccc(-c2nnc(-c3ccccc3F)o2)c1	-161.5
CCn1cc(Br)c(C(=O)Nc2ccc(Cl)c(Cl)c2)n1	-151.3
O=c1nc(/C=C/c2ccc(O)c(O)c2)oc2ccccc12	-159.0
CCC1CCCCN1S(=O)(=O)c1ccc2c(c1)CCN2C(C)=O (stereo not given)	–
CCOC(=O)c1ccc(NC(=S)Nc2ccc(C)cc2)cc1	-145
C=C(C)C1CC=C(C)/C(=N/NC(=O)c2cccs2)C1 (stereo not given)	-124
O=C(Nc1ccc(F)cc1)c1c(Cl)nc2ccccn12	-111.5
O=c1c2ccccc2[nH]c(=S)n1CCc1ccccc1	-123
O=C(NCCc1c[nH]c2ccccc12)c1cccnc1	-67
